The text below walks through data of ChEMBL document CHEMBL3988442, “University of Dundee, Small-Polar-MMV Screening Library” (2021).

The campaign covered roughly 53,000 compounds. About 900 (1.7%) showed an effect of 50% or more. What follows is part of a selection rich in strong results, with near analogues and random picks from the rest.

The test concerns Mycobacterium tuberculosis. The test can be described thus: Cornell - Phenotypic assay to identify agents that inhibit growth of Mycobacterium tuberculosis. It counts as functional. Also noted: scale not given: direction of the effect not stated beside the values. The conditions noted are these: 10 mM as filed; unlikely as a test dose.
As to `O=C(c1cccnc1)N1CCc2[nH]nc(Nc3ccccc3)c2C1`, the “Percent Effect” value was 46.76%. With `COCCOCCCNC(=O)c1cc(Cl)cc2cccnc12` the figure was 14.25%. Under `Fc1ccc(N2CCC3(CC2)CC(OCc2cccnc2)CO3)cc1.O=C(O)C(F)(F)F` (configuration not stated) stands 62.76%; under `Cc1nn(CCO)c(C)c1CNC1CCCCc2ccccc21` (configuration not stated), 11.7%. In the case of `CN(C)CCN(C)c1ccc(-c2nc(COc3ccccc3)no2)cn1`, the “Percent Effect” value turned out to be 54.95%. Under `Cn1cc(CNC2CCCOc3c(Cl)cccc32)cn1` (configuration not stated) stands 11.42%; under `Cc1nonc1CNC(=O)C(C)Oc1cccc(F)c1` (configuration not stated), 53.11%; under `COCCC(=O)NCc1ccc(-c2ccccc2C(=O)O)nc1`, 47.85%. Regarding `COc1ccc(NC(=O)Cn2nc(C)c(C(C)=O)c2C)cc1`, the “Percent Effect” value was found to be 109.6%.

`CC(OCC1CC1)C(=O)N1CCCN(Cc2nccn2C(C)C)CC1` (configuration not stated): the “Percent Effect” value was determined as 14.16%. Under `Cc1cnn(Cc2ccc(NC(=O)N[C@@H]3C=C[C@H](CO)C3)cc2)c1` stands 20.48%; under `O[C@@H]1CN(Cc2cc(Cl)cc3cccnc23)C[C@@H]1O`, 5.63%; under `CNC(=O)N1CCc2nc(C(=O)NCc3cccc(OC)c3)sc2CC1`, -3.356%. With `Cn1nccc1NCc1cc2cc(F)ccc2o1` the figure was -27.44%. In the case of `O=C(CC1COCCN1)N1CCC(N2CCc3ccccc3C2)CC1` (configuration not stated), the “Percent Effect” value is -14.32%. Regarding `COC(=O)c1cc(C(=O)N2CCc3ccc(F)cc3C2C)ccn1` (configuration not stated), the “Percent Effect” value is 5.538%. Under `COc1ccc(NC(=O)Cn2nc(C)c(C)cc2=O)cc1` stands -2.402%; under `CCN(CC)C(=O)c1ccc(NC(=O)CNc2ccc(Br)cc2F)cc1`, -14.15%. Under `N#Cc1nccnc1N1CCC(COCc2ccccc2)C1` (configuration not stated) stands 4.332%.

Take `Cc1noc(CCCC(=O)NCCc2cc3ccccc3[nH]2)n1`: the “Percent Effect” value was 55.01%. Consider `CCOc1ccccc1C1=CCN(C(=O)C2CCN(C)C(=O)C2)CC1` (configuration not stated), for which the “Percent Effect” value is on record as -20.28%. Under `COc1ccc(CNC(=O)Nc2ccc(S(=O)(=O)C(F)F)cc2)cc1` stands 13.14%; under `CN1C(=O)C(C)(C)COc2ccc(NS(=O)(=O)Cc3ccccc3)cc21`, -4.912%. For the molecule `CC(C)c1nc(C2CCCN2CCCc2nc3ccccc3o2)no1` (configuration not stated), the “Percent Effect” value came out at 73.44%. With `COCC(=O)NC(c1ccccc1)c1ccc2c(c1)CCCO2` (configuration not stated) the figure was 34.89%; with `CC(=O)N1CCN([C@@H]2CN(C(=O)c3ccccc3C)C[C@H]2O)CC1`, -3.259%. `CN(C)CC1(O)CCN(C(=O)Cc2ccc(Cl)c(Cl)c2)C1` (configuration not stated): the “Percent Effect” value was found to be -11.99%. Regarding `Cc1cc(NCCS(C)(=O)=O)nc2cc3c(cc12)CCC3`, the “Percent Effect” value was found to be 21.34%.

For `CCc1noc(C(C)N2CCN(CC(C)C)CC2)n1` (configuration not stated), the “Percent Effect” value is recorded as -14.43%. `CCS(=O)(=O)Nc1cnn(Cc2cccc(C)c2)c1`: the “Percent Effect” value was 56.26%. With `CCC1CNCc2cc3c(OC)ccc(OC)c3nc2O1` (configuration not stated), the “Percent Effect” value is listed as 6.248%. Consider `COc1cc(NCc2ccc(Cl)cc2)c(-c2nn[nH]n2)cc1OC`, for which the “Percent Effect” value is on record as 107.2%. For the molecule `COc1cc(C(=O)Nc2nc(C)no2)ccc1C`, the “Percent Effect” value is 102.2%. Under `COc1ccnc(N2CCN(C(=O)N3CCOCC3)CC2)n1` stands -8.776%; under `CN(C)CC1(O)CCN(C(=O)Cc2ccc3c(c2)CCCC3)C1` (configuration not stated), 27.93%; under `CCN(C)C(=O)c1cc(-c2cn(C(C)C)cn2)n2ccccc12`, -58.24%.

`O=C(Cc1ccccc1)NCc1ccc(-c2ccccc2C(=O)O)cn1`: the “Percent Effect” value is given as 48.74%. With `CC(C)N(CCNc1nc(C2CCCC2)nc2c1cnn2C)C(C)C` the figure was 95.65%.

On to `CN1C[C@@H](C(=O)NC2CC2)[C@@]2(COc3ccc(F)cc3C2=O)C1`, for which the “Percent Effect” value is -27.17%. With `COc1ccccc1NCc1cscn1.Cl` the figure was 16.2%.

Consider `Cc1cc(O)nc(C2CN(CCO)CCO2)n1` (configuration not stated), for which the “Percent Effect” value is -14.9%. For `COc1ccc(Cl)cc1CCNC(=O)NCc1ncnn1C`, the “Percent Effect” value was 19.31%. With `CCn1nccc1C(=O)Nc1nc(C)c(C(C)=O)s1` the figure was 37.96%; with `Cc1cc(N2CCOCC(Cc3ccc4[nH]ccc4c3)C2)ncn1` (configuration not stated), 26.85%; with `COC(=O)c1ccc(N2CCC(C(O)c3ccccc3)CC2)nn1` (configuration not stated), 106%. With `CC(C)(C)C(=O)N1C[C@@H](F)[C@@H](OCc2nc3ccccc3o2)C1` the figure was 16.14%; with `O=C(Cn1ccc2ccccc21)N1CCC(Oc2ncccc2Br)CC1`, 58.45%; with `CC1c2ccc(F)cc2CCN1C(=O)c1nc(=O)[nH][nH]1` (configuration not stated), 10.03%.

`CN(CCNC(=O)c1cnc(-c2ccccc2)nc1)S(C)(=O)=O`: the “Percent Effect” value is -18.18%. With `Cc1n[nH]c(C2CN(CC(=O)NCCC3=CCCCC3)CCO2)n1` (configuration not stated) the figure was -4.775%. Under `COc1cccc(N2CCN(CC(O)c3cc(C)ccc3C)CC2)c1` (configuration not stated) stands -17.91%; under `Cc1noc(NC(=O)c2ccc(Br)s2)n1`, 105.7%.

`Cc1cccc(CNC(=O)CC2CCN(C(=O)C(C)C)CC2)n1`: the “Percent Effect” value is -31.48%. With `CCc1cc(-c2ccnc3c2ccn3C)nc(N2CCOCC2)n1` the figure was 3.05%; with `OC1=C2C(=Nc3n[nH]c(O)c3C2c2ccco2)CCC1` (configuration not stated), 27.79%; with `CCOc1ccc(NC(=O)c2oc(CC)cc2C)cc1CO`, 34.25%. In the case of `CCCc1cnc(C)nc1N1CCC(Cn2cc(CN(C)C)nn2)CC1`, the “Percent Effect” value was 18.6%. On to `CC(C)COCCC(=O)Nc1ccc2oc(=O)n(CCN(C)C)c2c1`, for which the “Percent Effect” value is -58.21%.

For the molecule `CCNC(=O)N1CCc2ccc(NC(=O)C(C)c3ccsc3)cc21` (configuration not stated), the “Percent Effect” value came out at -7.199%. As for `O=C(Cc1cccc(Cl)c1)N[C@@H]1CCNC[C@H]1O`, the “Percent Effect” value is listed as 2.906%. With `O=S(=O)(c1ccc(-c2cnco2)cc1)N1CCCC2(CCNCC2)CC1` the figure was -3.285%; with `O=C(c1ccc(-n2cnnc2)cc1)N1CCCC(n2ccnc2)C1` (configuration not stated), 15.63%; with `CCn1ncc(CN2CCC(c3ncc(Cl)cc3S(C)(=O)=O)CC2)c1C`, 50.49%. In the case of `Cc1nc(-c2cccc(N3CCC(N4CCCC(C#N)C4)CC3)c2)cs1` (configuration not stated), the “Percent Effect” value is recorded as 11.96%. `Cc1ncc2c(n1)CN(Cc1nc(-c3cccs3)no1)CC2`: the “Percent Effect” value is reported as -6.861%. With `CC(C)(C)S(=O)(=O)c1ccc(N2CCC(n3cncn3)CC2)cn1` the figure was -14.59%; with `Cc1cc(C)n(CC2CN(CC(=O)NC3(C#N)CCCC3)CCO2)n1` (configuration not stated), -4.222%.

Turning to `COCCO[C@H]1CCN(C(=O)c2cccnc2)[C@H]1Cc1cnn(C)c1.O=C(O)C(F)(F)F`, the “Percent Effect” value was 12.42%.

As to `CNC(=O)[C@@H]1CN(C(=O)C2CCC2)C[C@H]1c1ccnc(N2CCCC2)n1.Cl`, the “Percent Effect” value is given as 54.39%. Under `Cc1ncsc1CN1C[C@@H]2COC[C@]2(C(=O)NCc2ccccn2)C1.O=C(O)C(F)(F)F.O=C(O)C(F)(F)F` stands 34.64%. Under `Cc1ccccc1CN1CCCN(C(=O)c2ccn(C)c(=O)c2)CC1` stands -39.51%; under `CCCn1nnc(NCc2ccc(-c3ccc(Br)cc3)o2)n1`, 31.95%; under `CN1CC(=O)N(c2cccc(F)c2)CC12CCNC2` (configuration not stated), -13.58%. As for `CNC(=O)C1(C)CN(Cc2cn(C)c3ccc(F)cc23)CCO1` (configuration not stated), the “Percent Effect” value came out at 75.75%.

For the molecule `O=C(c1sccc1-n1cnnn1)N1CCC(Cc2ccccc2)CC1`, the “Percent Effect” value is reported as 28.81%. Under `Oc1cc(C2CCCCN2Cc2cccs2)nc(-c2ccccn2)n1` (configuration not stated) stands 21.14%; under `c1ccc(COC2CCN(c3cncc(-n4cccn4)n3)CC2)cc1`, 60.34%; under `Cc1cnn(C2CCCN(C(=O)c3ccnc(-n4cncn4)c3)C2)c1` (configuration not stated), -11.26%. Consider `Cc1cc(O)cc(C2CCCN2C(=O)c2ccncc2)n1` (configuration not stated), for which the “Percent Effect” value is reported as 3.916%.

`COc1ccc(CNCCn2c(C)nc3ccccc32)cc1O`: the “Percent Effect” value is reported as -17.9%.

`O=C(CN(CC(O)c1ccc(F)cc1)C1CC1)NC1CCOCC1` (configuration not stated): the “Percent Effect” value is given as 2.353%. In the case of `Cc1ccc2c(c1)[C@@H](CC(=O)N(C)C)CCO2`, the “Percent Effect” value was 3.607%.

Turning to `COC(=O)c1sccc1S(=O)(=O)NCCc1ccoc1`, the “Percent Effect” value is listed as 39.87%. Under `CN(C)C(CNC(=O)c1nc(N2CCCC2)ncc1Cl)c1ccco1` (configuration not stated) stands 22.7%.

Consider `CO[C@@H]1CCN(c2nnc(C)s2)C[C@@H]1Cc1cccc(C)c1.O=C(O)C(F)(F)F`, for which the “Percent Effect” value was 41.6%.

Consider `O=C(NC1CCC1)C1=NOC2(CCN(Cc3ccccc3)C2)C1` (configuration not stated), for which the “Percent Effect” value was -9.005%. For `Cc1ncc2c(n1)CCCC2NC(=O)c1ccc(Cn2cccn2)cc1` (configuration not stated), the “Percent Effect” value was determined as -3.537%. Under `COc1cc(C#N)ccc1OC12CCCN(CC1)C2` (configuration not stated) stands 14.23%.

For the molecule `Cc1nc(-c2ccnn2C)cc(C2CCCN(S(C)(=O)=O)C2)n1` (configuration not stated), the “Percent Effect” value was found to be 29.58%. Take `Cn1ccc(-c2cc(C(=O)N3CCOCC3)c3ccccn23)n1`: the “Percent Effect” value was -21.75%. With `CCc1nccn1C1CCCN(C(=O)c2cn3c(C)cccc3n2)C1` (configuration not stated) the figure was 3.072%. With `Cc1nccn1CCCn1cncc1-c1ccc2c(c1)CCCN2C.Cl` the figure was 0.2069%; with `Cc1ccc(C)c(CNC(=O)NC(C)(C(=O)O)c2ccco2)c1` (configuration not stated), 50.37%. On to `Cc1cc(CN2C[C@@H]3COC[C@@H](C(=O)N4CCCCO4)[C@@H]3C2)oc1C.O=C(O)C(F)(F)F`, for which the “Percent Effect” value is reported as 19.33%.

`COc1cc(N2CCC3(CCN(Cc4csc(C)n4)C3)CC2)ncn1.O=C(O)C(F)(F)F`: the “Percent Effect” value stood at 24.59%. With `O=C(Nc1cccn(Cc2ccc(F)cc2)c1=O)c1cnc[nH]1` the figure was 15.84%. Under `CCOCC1CN(Cc2cnn(C)c2)Cc2ncn(C)c21` (configuration not stated) stands 21.37%. On to `C1CC(CN2C[C@@H]3C[C@@H](c4nnc(C5CC5)o4)O[C@@H]3C2)C1`, for which the “Percent Effect” value is -19.97%. Under `O=C(C1CCCC1)N1CCCC1c1nnc2n1CCCCC2` (configuration not stated) stands -1.073%.

Regarding `NC(=O)c1cnc(NC2CCN(c3ccccn3)CC2)c(Cl)c1`, the “Percent Effect” value was found to be 18.4%.

Consider `CCN1CCN(S(=O)(=O)c2c[nH]c(C(C)C)n2)c2ccccc21`, for which the “Percent Effect” value was 19.57%.

For the molecule `O=C(Nc1cncc(Br)c1O)c1ccon1`, the “Percent Effect” value was 105.3%.
